# Data published in publication PMC7819943, “Rice protein-binding microarrays: a tool to detect cis-acting elements near promoter regions in rice”.
# The full ranking holds about 35,000 sequences; the median of “fluorescence intensity (a.u.)” is about 10,000, and the highest 2% start at about 52,000. For the sample, the highest values were picked, then their nearest neighbours and some sequences at random.
# Target: T1, OsWOX13 (Oryza sativa, UniProt Q5QMM3 1-267)
# T1 sequence: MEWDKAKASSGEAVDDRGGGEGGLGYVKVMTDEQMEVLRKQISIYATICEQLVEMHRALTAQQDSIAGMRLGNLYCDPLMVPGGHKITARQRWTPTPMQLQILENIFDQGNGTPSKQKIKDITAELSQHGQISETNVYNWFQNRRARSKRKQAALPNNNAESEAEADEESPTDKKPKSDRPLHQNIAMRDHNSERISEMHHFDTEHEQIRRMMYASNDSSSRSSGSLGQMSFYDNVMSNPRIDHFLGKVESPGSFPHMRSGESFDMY
# Assay: protein-binding microarray (RPBM); PBS, 2% BSA, 51.3 ng/ul salmon testes DNA, 50 uM zinc acetate, 200 nM TF, 25 C, 1 h; high values mean tight binding
# Conditions: protein: recombinant; tags: N-terminal polyhistidine and DsRed monomer fusion (pET32a); label: CyDye5-dUTP incorporated in the synthesized complementary strand; 3' TTTTT single-stranded linker to array surface; dsDNA, one strand shown
# Summary of the method: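 Per-feature fluorescence intensity (arbitrary units), read on an Axon 4000B scanner, is the binding signal. Transcription factors carrying an N-terminal polyhistidine tag and DsRed fusion were expressed in E. coli BL21-CodonPlus and purified on Ni–NTA. A custom Agilent array, made double-stranded by primer extension with Cy5-dUTP and blocked with 2% BSA, was incubated with 200 nM protein in PBS, 2% BSA, salmon testes DNA and 50 µM zinc acetate at 25 °C for 1 h and then washed.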
row,Sequence,binding signal
1,CATTATTTCACTTGATTAAATTGCTTTAACTTTTATTTAGCGGAGTCACCTAGTGCAG,15900 fluorescence intensity (a.u.)
2,ATTAATTGAGTTTTATTTTATTGTAAATTTGATTTAATAGCGGAGTCACCTAGTGCAG,37200 fluorescence intensity (a.u.)
3,CATGTTAATTTGGGACGAGAGTCGGACTCCTATTTCCTTTCGGAGTCACCTAGTGCAG,7570 fluorescence intensity (a.u.)
4,AAACAAATGATTTTATTCATTTACTCATTCATCATATCACCGGAGTCACCTAGTGCAG,10300 fluorescence intensity (a.u.)
5,GTCTTTATTTGATTGATCATCTGGCATCAATCAATCGGCTCGGAGTCACCTAGTGCAG,65500 fluorescence intensity (a.u.)
6,TATGTGATTATCTTCTCCATACCATCATGTTCTAGATACGCGGAGTCACCTAGTGCAG,24900 fluorescence intensity (a.u.)
7,TTTATATTATTTGTCAATCTTATTGTCAACTTATTAATCACGGAGTCACCTAGTGCAG,5140 fluorescence intensity (a.u.)
8,AATTATACAATCAATCAAATACTGAAATTTAAAATTGGTACGGAGTCACCTAGTGCAG,15800 fluorescence intensity (a.u.)
9,TGAAAGAAGAGATGATTGGGAAACACCATTAATAGGGTGGCGGAGTCACCTAGTGCAG,10500 fluorescence intensity (a.u.)
10,ATCATAATTAAATATATTTTCATAATAAATTTGTCTTTAGCGGAGTCACCTAGTGCAG,31000 fluorescence intensity (a.u.)
11,CTGGATGATTGGATTGATTATGGACAGATTTAAATTTGCTCGGAGTCACCTAGTGCAG,65500 fluorescence intensity (a.u.)
12,CTGATGATTGGTCAGCAGAGAAGACAGGTGGGATATCGAGCGGAGTCACCTAGTGCAG,52900 fluorescence intensity (a.u.)
13,GATATGATGGGTACAAACTGTTATAAACTAACATGTCTATCGGAGTCACCTAGTGCAG,5970 fluorescence intensity (a.u.)
14,CTGAGGACACTTAATGATTGATGCTCATAATATATTGTTTCGGAGTCACCTAGTGCAG,17300 fluorescence intensity (a.u.)
15,CTTGATTGTTCTTTCTTGCTCAAATGCCGGCCTGTGTTGGCGGAGTCACCTAGTGCAG,53200 fluorescence intensity (a.u.)
16,GATTAATTTAGAAATTTTGAATTCTATTACATAATGATCACGGAGTCACCTAGTGCAG,20600 fluorescence intensity (a.u.)
17,CCGGATTTCAGTTATTTCCTAATTGCATTTCTATATGGACCGGAGTCACCTAGTGCAG,9320 fluorescence intensity (a.u.)
18,ATGATTGATTGCTTTTCCTAAATCCTAACCATGATGCTGTCGGAGTCACCTAGTGCAG,65000 fluorescence intensity (a.u.)
19,TGCTAGTTAAATTGGGATAAAATAATGGGCCCATTTATTTCGGAGTCACCTAGTGCAG,4520 fluorescence intensity (a.u.)
20,ACTAATTATAAATCAGAACGATTTATTAACTACTCAATAACGGAGTCACCTAGTGCAG,24400 fluorescence intensity (a.u.)
21,GCTAATCATAGACTAATTAGGCTTAAAAGATTTGTCTCGCCGGAGTCACCTAGTGCAG,37200 fluorescence intensity (a.u.)

row,Sequence,binding signal
1,GACAGTTTGATTTCCTCTTGTGTTTATGCATTATTTTGTGCGGAGTCACCTAGTGCAG,3640 fluorescence intensity (a.u.)
2,AAGATTTGTCTCATAAATTAGTCGCAATATGTGTAATTAGCGGAGTCACCTAGTGCAG,7560 fluorescence intensity (a.u.)
3,ATTGATTATTATTTTAAAATAAAATGGCGTGTTAGGTTTTCGGAGTCACCTAGTGCAG,47300 fluorescence intensity (a.u.)
4,ATGCAAAGTTGCAGGGATTGATTGGCTGTTTCGTTTGCTACGGAGTCACCTAGTGCAG,21800 fluorescence intensity (a.u.)
5,CTTGGCTGAAACAAATCAATTAACATCACAAACAGGAGAACGGAGTCACCTAGTGCAG,11300 fluorescence intensity (a.u.)
6,TATCATCAATCCGCTAATTAACTGACAACGCATATTGGAGCGGAGTCACCTAGTGCAG,29400 fluorescence intensity (a.u.)
7,ATTAATTGATTGGATTGGTTGTGTGCATTATTTCATCTAACGGAGTCACCTAGTGCAG,65200 fluorescence intensity (a.u.)
8,TTCAATTGATTATGAACTGCTTGTACTCTAATCAATGGTACGGAGTCACCTAGTGCAG,55800 fluorescence intensity (a.u.)
9,TCAAATAATTTCGGTCAGAAATTTCCGAAATTTTGGTAATCGGAGTCACCTAGTGCAG,7080 fluorescence intensity (a.u.)
10,TGTTTTACCCTGATTGCGTGAAGTGAAACTATTATTCAGGCGGAGTCACCTAGTGCAG,3550 fluorescence intensity (a.u.)
11,AAGATAGATAGATAGATAGATAGATAGATCGATCGATCATCGGAGTCACCTAGTGCAG,14900 fluorescence intensity (a.u.)
12,TGCTAATTGGGGATTTTCACATTCATGCTGTGTTAGCAGGCGGAGTCACCTAGTGCAG,54700 fluorescence intensity (a.u.)
13,TAGTCAATTACTACTAGGTATGTGCTATTCATAACCATGACGGAGTCACCTAGTGCAG,7320 fluorescence intensity (a.u.)
14,ATACACCAGTTGATTATAATGACAGTGATATTATGGTGGACGGAGTCACCTAGTGCAG,17800 fluorescence intensity (a.u.)
15,ACTAATCTGATTGTGTCACTTGTGCGATTGATGGAGTTCACGGAGTCACCTAGTGCAG,23900 fluorescence intensity (a.u.)
16,ATGACTATTTTCACCTATAATTATAAGTTATGGAACAATACGGAGTCACCTAGTGCAG,4820 fluorescence intensity (a.u.)
17,ACATAACATATGAGATTGAAATTTCTTGAACCATACATTACGGAGTCACCTAGTGCAG,9950 fluorescence intensity (a.u.)
18,GGCAAATTAACCAAGTTAGCTGCAGCTGCAGCTGGGATGGCGGAGTCACCTAGTGCAG,9780 fluorescence intensity (a.u.)
19,CTCAAGCTTAATTAAGCTCGTAATCTCATATAACCTCTTTCGGAGTCACCTAGTGCAG,57900 fluorescence intensity (a.u.)
20,TAGATAGATAGAAGATAATAGAAGATAGATAATAGAAGATCGGAGTCACCTAGTGCAG,10200 fluorescence intensity (a.u.)
21,GTCGATAAATTATTCGCGGCACAATTATTTGTGCCCCATTCGGAGTCACCTAGTGCAG,5580 fluorescence intensity (a.u.)
